# High-throughput results deposited in PubChem BioAssay by several laboratories.
# A selection: hits, their analogues and other compounds. The true share with any hit is near 4.7%.
# GDH-TPI counter-1: counter-screen for M. tuberculosis FBA inhibitors: GDH-TPI coupled enzymes; GDH-TPI coupled enzyme counterscreen, NADH absorbance; inhibition, % at 4.8 µM; 1.2% of 360,000 active; AID 588335; in the data active = inhibition above about 30%;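 note: 0% = DMSO wells and 100% = wells lacking the enzyme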
# DUSP3 inh: inhibitors of human VHR1 phosphatase (DUSP3); recombinant VHR phosphatase, pNPP absorbance; inhibition, % at 13.3 µM; 0.52% of 290,000 active; in the data active = inhibition above about 50%
# Target sequence (P51452 whole entry, looked up): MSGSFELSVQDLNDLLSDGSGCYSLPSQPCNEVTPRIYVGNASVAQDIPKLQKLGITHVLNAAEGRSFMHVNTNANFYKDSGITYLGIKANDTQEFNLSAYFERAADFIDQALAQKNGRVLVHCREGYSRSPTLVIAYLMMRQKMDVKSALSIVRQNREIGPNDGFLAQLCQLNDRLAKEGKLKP
# SARS 3CLpro inh: SARS-CoV 3CLpro protease inhibition. recombinant SARS-CoV 3CLpro, quenched FRET peptide cleavage. inhibition, % at 6 µM. 0.14% of 290,000 active; in the data active = inhibition above about 12%
# CCHF vOTU inh: blocks the CCHF virus ovarian tumor domain protease; CCHFV vOTU protease, Pep-AMC fluorescence; inhibition, % at 11.5 µM; 0.55% of 370,000 active; AID 651958; in the data active = inhibition above about 30%; note: 0% = vehicle wells with enzyme and 100% = no enzyme wells
# FBA Mtb inh: inhibitors of M. tuberculosis fructose-bisphosphate aldolase; AID 588726; 2.3% of 360,000 active; purified M. tuberculosis FBA, fluorescence read-out; inhibition, % at 1 µM; P9WQA3;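 note: 0% = vehicle and 100% = reference inhibitor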
# Target sequence (P9WQA3 whole entry, looked up): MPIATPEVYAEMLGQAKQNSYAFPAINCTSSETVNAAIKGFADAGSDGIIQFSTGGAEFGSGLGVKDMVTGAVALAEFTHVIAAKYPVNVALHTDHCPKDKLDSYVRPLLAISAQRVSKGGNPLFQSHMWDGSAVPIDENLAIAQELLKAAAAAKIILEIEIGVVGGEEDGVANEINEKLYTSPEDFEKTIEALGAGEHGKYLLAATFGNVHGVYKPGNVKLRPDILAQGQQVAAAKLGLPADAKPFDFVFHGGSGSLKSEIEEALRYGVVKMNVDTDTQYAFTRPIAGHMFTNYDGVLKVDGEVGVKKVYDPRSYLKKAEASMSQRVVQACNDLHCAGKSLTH
# RecA intein inh: inhibitors of M. tuberculosis RecA intein splicing | P9WHJ3 | cell-free RecA intein splicing, fluorescence | inhibition, % (test concentration not listed) | 0.75% of 290,000 active | AID 2221; in the data active = inhibition above about 30%;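 note: 0% = vehicle wells and 100% = reference inhibitor control wells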
# Mtb FBA inh conf: confirmation of M. tuberculosis fructose-bisphosphate aldolase inhibitors. purified M. tuberculosis FBA, fluorescence read-out. 78% of 5,600 active. inhibition, % at 1 µM. shares compounds with FBA Mtb inh;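 note: 0% = vehicle wells and 100% = reference inhibitor wells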
# GDH-TPI counter-2: inhibits GDH-TPI coupling enzymes, flagging Mtb FBA hits; 81% of 5,600 active; shares compounds with FBA Mtb inh; AID 652141; inhibition, % at 1 µM; GDH-TPI coupled enzyme counterscreen, fluorescence; in the data active = inhibition above about 10%
# Numbers without * were called inactive; . = no result shown; + = active, no number. Cut-off read from the data, not from the text of the source, unless noted: active = inhibition above about 27%; inactive = the rest.
SMILES,GDH-TPI counter-1,DUSP3 inh,SARS 3CLpro inh,CCHF vOTU inh,FBA Mtb inh,RecA intein inh,Mtb FBA inh conf,GDH-TPI counter-2
COc1ccc2c(c1)/C(=N/N1C(=O)c3ccccc3C1=O)C(=O)N2,.,4,2,.,.,1,.,.
Cc1ccc(OCCNC(=O)CCc2ccccc2)cc1C,5,.,.,1,0,0,.,.
COc1cc(Nc2cc(C)n(-c3ccc(Cl)c(OC)c3)c(=O)c2)ccc1Cl,.,.,.,0,.,.,.,.
COc1ccc(CC(N)c2csc(NC(=O)NCc3ccccc3)n2)cc1 (configuration not stated),9,.,.,7,4,.,.,.
Cc1ccc(NC2=C/C(=N/S(=O)(=O)c3cccs3)c3ccccc3C2=O)cc1C,2,-1,5,1,2,9,.,.
O=C1N=C(N2CCCCC2)S/C1=C\c1ccncc1,26,9,0,-12,-4,-1,.,.
C[C@H](CO)N1C[C@H](C)[C@@H](CN(C)Cc2ccc(Cl)c(Cl)c2)Oc2c(NS(=O)(=O)c3cccs3)cccc2C1=O,10,.,.,-4,2,.,.,.
CCn1cc(-c2cc(C(=O)O)c3ccccc3n2)cn1,3,16,1,-36,54*,.,60*,44*
Cc1ccc(-n2nc3ccc(N)cc3n2)cc1Cl,6,-7,4,-76,28*,-59,59*,47*
CCn1ncc(S(=O)(=O)Nc2cc(Cl)ccc2C)c1C,4,20,-3,-5,-2,1,.,.
CC1=CC(c2ccccc2)n2nc(NC(=O)CCC(=O)O)nc2N1 (configuration not stated),28,-3,4,-117,81*,-20,-4,-5
O=C(NCCN1CCOCC1)c1cc(-c2ccccc2)nc2ccccc12,12,.,.,-4,0,.,.,.
Cc1nc(-c2ccccc2)sc1-c1ccn[nH]1,13,14,0,-56,110*,-3,33*,24*
CCCc1nnc2n1N=C(c1ccc(OC)c(OC)c1)CS2,17,9,0,4,-2,7,.,.
CCOc1ccc(C2Nc3ccccc3NC3=C2C(=O)CC(C)(C)C3)cc1OC (configuration not stated),10,-19,0,10,-2,.,.,.
COc1ccc(C2C3=C(CCCC3=O)Nc3c(-c4ccccc4)c(C)nn32)cc1 (configuration not stated),45*,28,0,.,97*,-3,169*,135*
OC(c1ccc(F)cc1)c1ncc(-c2cccc3ccccc23)[nH]1 (configuration not stated),-4,.,.,6,49*,.,5,-4
CC1CCCN(C(=O)c2cc3c(=O)n4ccccc4nc3s2)C1 (configuration not stated),20,-19,-4,-89,59*,-39,50*,30*
Fc1cccc(Cc2c(-c3ccco3)nc3c4ccccc4ccn23)c1,.,.,.,4,27*,.,68*,46*
CC(C)(C)c1ccc2c(c1)OC(C(=O)N/N=C\c1ccncc1)CO2 (configuration not stated),3,13,3,7,0,1,.,.
CC1CCCCC12NC(=O)N(CC(=O)NCCc1ccccc1)C2=O (configuration not stated),2,.,.,4,-2,.,.,.
CCN1CCN(c2nc3c(C)cccn3c(=O)c2/C=C(\C#N)C(=O)NC)CC1,7,.,0,-39,30*,-218,32*,20*
CC(OC(=O)c1cccc(S(=O)(=O)N2CCCCCC2)c1)C(=O)Nc1ccc(S(N)(=O)=O)cc1 (configuration not stated),-5,.,.,-3,1,2,.,.
CCOc1cc(/C=N/NC(=O)c2cc(-c3cccnc3)nc3ccccc23)ccc1O,51*,5,1,5,108*,-2,6,-1
COc1ccccc1N/N=C/c1c(CO)cnc(C)c1O,20,6,1,-27,13,-3,.,.
SMILES,GDH-TPI counter-1,DUSP3 inh,SARS 3CLpro inh,CCHF vOTU inh,FBA Mtb inh,RecA intein inh,Mtb FBA inh conf,GDH-TPI counter-2
COc1ccccc1CN1CCNC(=O)C1CC(=O)N(C)C1CCOCC1 (configuration not stated),4,.,.,-7,1,.,.,.
CCN1C=C(Cc2cccs2)C2=C(C1)C(c1cccs1)C(C#N)=C(N)O2 (configuration not stated),5,19,-6,7,0,13,.,.
O=S1(=O)CCN(C2CC2)CC1,-4,.,.,0,-2,.,.,.
CN(CCOc1ccccc1)C(=O)c1cc(S(=O)(=O)N2CCOCC2)ccc1Cl,8,.,.,-4,31*,-3,146*,116*
NC(=NCCc1ccccc1)NC(=O)c1cc(Cl)ccc1O,5,.,.,-37,46*,-13,90*,77*
O=C1c2ccccc2NC(c2cccc(O)c2)N1c1ccccc1 (configuration not stated),-1,-1,-4,-74,42*,-7,129*,107*
CCOc1ccc(C(=O)CSc2nnc(SCc3ccc(Cl)cc3)s2)cc1,.,.,.,-1,.,.,.,.
Cc1ccc(NC(=O)Cn2c(=O)cnc3ccccc32)cc1S(=O)(=O)N1CCOCC1,22,.,.,7,9,.,.,.
CCOC(=O)N1CCN(C(=O)COc2ccc3c(c2)C(=O)CC(C)(C)O3)CC1,4,22,0,-92,41*,-15,134*,114*
COc1ccc(-c2cc(C(=O)NCCN3CCOCC3)c3cc(C(C)C)ccc3n2)cc1,13,-4,-8,-26,42*,1,160*,153*
CC(C)C[C@@H](CN1CCC[C@@H]1CN1C(=S)NC[C@@H]1Cc1ccc(O)cc1)N1C[C@H](Cc2ccc(O)cc2)N(CC2CCCCC2)C1=S,.,.,.,17,0,.,.,.
COc1ccc2c3c(n(C(=O)OC(C)(C)C)c2c1)C1CC=C(COC(C)=O)CN1CC3 (configuration not stated),.,.,.,17,.,.,.,.
CCc1ccc(CN2C(=O)c3ccccc3C2C(=O)NC(C)CC)cc1 (configuration not stated),5,.,0,-11,105*,0,48*,44*
N#Cc1cc2cc3c(cc2nc1N1CCCCC1)OCCO3,13,15,4,-15,47*,-17,55*,42*
O=C1C(C=Nc2ccccc2)=C(O)c2ccccc21,19,7,1,27,-6,3,.,.
CCOC(=O)/C=C/[C@H]1CCc2cccc(Cl)c2O1,-4,.,.,17,67*,.,9,7
CCOC(=O)Cc1cc(-c2ccc(O)cc2)nc2ccc3ccccc3c12,15,32,-2,16,6,3,.,.
O=C(NCC(c1ccco1)N1CCCC1)c1cccc(S(=O)(=O)Nc2ccc(F)cc2)c1 (configuration not stated),-5,.,.,2,-1,.,.,.
CCN(CC)C(=O)Oc1ccc2oc(=O)cc(-c3cc4cccc(OC)c4o3)c2c1,11,-2,3,13,1,2,.,.
O=C1c2cccc3cccc(c23)C(=O)N1CCO,33*,.,.,-15,51*,.,158*,162*
CC(=O)Nc1cccc(NC(=O)CS(=O)(=O)c2cn(CC(=O)N(C(C)C)C(C)C)c3ccccc23)c1,0,38,1,0,2,-2,.,.
Cc1cc(C)n2cc(CSC3=NCCS3)nc2n1,3,15,2,-38,53*,-1,190*,155*
CCCC1C2CN(C(C)C)CC=C2C(C#N)=C(N)C1(C#N)C#N (configuration not stated),16,10,-4,-30,46*,-100,26,29*
CCOP(=O)(OCC)c1nc(-c2ccc(F)cc2)oc1NCc1ccccc1,3,-15,1,1,77*,5,46*,29*
CC(=O)C1=CCN(C)CC1,.,.,.,-3,.,.,.,.
